High-throughput results from PubChem.
IDH1 R132H inh – human IDH1 R132H inhibition; O75874; Potency, µM (top dose mostly 76.6 µM), most hits filed as inhibitors; IDH1-R132H enzyme, NADPH consumption, diaphorase/resazurin fluorescence; AID 602179; 0.093% of 390,000 active; further: nearly all actives have a fitted effect of over 65% in size
Target sequence (O75874 whole entry R132H, stated change not applied): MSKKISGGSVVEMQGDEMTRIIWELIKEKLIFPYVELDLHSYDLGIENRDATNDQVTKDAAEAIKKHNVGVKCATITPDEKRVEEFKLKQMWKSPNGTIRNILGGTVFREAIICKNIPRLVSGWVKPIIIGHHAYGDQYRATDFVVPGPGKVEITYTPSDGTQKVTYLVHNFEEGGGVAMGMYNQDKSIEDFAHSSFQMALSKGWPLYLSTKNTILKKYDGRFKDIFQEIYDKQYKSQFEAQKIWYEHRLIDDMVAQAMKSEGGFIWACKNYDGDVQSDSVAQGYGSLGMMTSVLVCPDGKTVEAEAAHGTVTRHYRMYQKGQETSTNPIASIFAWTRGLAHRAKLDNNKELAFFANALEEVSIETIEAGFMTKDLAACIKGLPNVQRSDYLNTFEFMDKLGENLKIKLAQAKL
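IDH1-R132H (0.5 ug/mL) preincubated 30 min with compound, then NADPH (0.016 mM) and alpha-KG (2 mM) added; 80 min at RT, pH 7.5. Remaining NADPH coupled via diaphorase/resazurin to fluorescence (540/590 nm); concentration-response curves normalized to no-enzyme control.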
FUS suppressor – suppressors of FUS proteinopathy in yeast; S. cerevisiae FUS-expressing, growth rescue, OD600, 24 h; Potency, µM (top dose mostly 76.6 µM), actives largely listed as activators; 0.24% of 390,000 active; further: nearly all actives have a fitted effect of over 55% in size
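S. cerevisiae expressing FUS from galactose induction served as the toxicity model. Growth after 24hr at 30C, read as absorbance at 600 nm, indicates suppression of toxicity; compounds dosed at several concentrations.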
LDHA block – inhibitors of human lactate dehydrogenase A; P00338; purified LDHA, NADH/diaphorase-resazurin fluorescence; active compounds read low; activity change, % (values are at about 110 or 230 µM); 0.15% of 480,000 active; AID 1347041; in the data active means activity change below about -30%; inconclusive means mostly about -25% to -30%
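Human LDH5 at 2 nM final in Tris HCl pH 7.4 with 0.06 mM NADH and 0.2 mM pyruvate, reacted 5 minutes at room temperature. Remaining NADH coupled via diaphorase/resazurin; resorufin fluorescence read at 0 and 20 minutes, normalized to enzyme-free and DMSO wells.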
TDP-43 yeast inh – rescues yeast growth from TDP-43 toxicity. 1.8% of 410,000 active. AID 652104. Potency, µM (top dose mostly 46.1 µM), usual class: activators. TDP-43 expressing yeast growth rescue, BacTiter-Glo, 24 h; further: nearly all actives have a fitted effect of over 50% in size
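Growth rescue of TDP-43-toxic yeast measured as ATP luminescence (BacTiter-Glo). Cells grown to mid-log in raffinose, induced in galactose at OD600=0.02, exposed to compound 24 hr at 30 deg C.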
aSyn yeast inh – alpha-synuclein toxicity inhibition in yeast; Yeast expressing alpha-synuclein, growth rescue, BacTiter-Glo, 24 h; Potency, µM (top dose mostly 46.1 µM), actives largely listed as activators; 0.14% of 370,000 active; further: nearly all actives have a fitted effect of over 65% in size
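Readout is rescue of growth in alpha-synuclein-expressing yeast, so inhibitors of toxicity appear as activators. Growth after 24 hr at 30 deg C in galactose medium is quantified by luminescence.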
Abeta rescue – compounds reversing amyloid beta toxicity in yeast. 0.063% of 410,000 active. yeast expressing A-beta42, growth rescue, OD600, 48 h; response scale: 0% DMSO, 100% iron-clioquinol control. AID 1347071. Potency, µM (titrated, usually from 46.1 µM), actives largely listed as activators; further: nearly all actives have a fitted effect of over 55% in size
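Growth rescue measured by 600 nm absorbance after 48 h yeast culture at 30 C with compound. Values normalized between DMSO and an equimolar ferric chloride plus clioquinol control.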
Hits are given with their value; n = inactive; u = inconclusive; x = no result shown; ! = repeats disagree; [ ] = dose if it differs, or a comment. Sampled rows, rich in hits. Any-hit rate of the full collection: about 2%. Unless noted, the call rests on the fitted dose curve; in most records, active means well fitted curve in the direction sought with a large enough effect; inconclusive means small, poorly fitted or top-dose-only effect, or another doubt; inactive means no such curve, though single readings can be large; an effect the other way counts as inactive or inconclusive.

SMILES	IDH1 R132H inh	FUS suppressor	LDHA block	TDP-43 yeast inh	aSyn yeast inh	Abeta rescue
O=C(NCCNC(=O)c1cccc2cccnc12)c1cccc2cccnc12	x	x	n	x	x	x
Cc1cc(NC(=S)NCCc2ccccc2)ccc1I	x	x	n	x	x	x
CCCCn1c(N)c(-c2nc3ccccc3s2)c2c([N+](=O)[O-])nn(C)c(=O)c21	n	40µM	n	n	n	n
CCN1C(=O)/C(=C\c2nc3ccccc3c(=O)n2CC)c2ccccc21	n	n	n	13µM	n	n
O=C(O)c1nnn(-c2ccc(F)cc2)c1C(F)(F)F	x	x	n	x	x	x
O=C(Nc1cccc(-c2csc(Nc3ccccc3)n2)c1)c1ccccc1	n	n	n	6.3µM	n	n
O=C(Nc1nccs1)c1ccc(COc2ccccc2)o1	n	n	n	n	n	n
CN(CC(=O)Nc1ccc(Br)cc1)S(=O)(=O)c1cccc2nsnc12	n	n	n	22.4µM	x	n
COc1ccccc1/C=C/C=C(/C#N)c1nc2ccccc2[nH]1	x	x	n	x	x	x
O=C(NCc1ccccn1)c1cc(-c2ccncc2)nc2ccccc12	n	n	n	n	n	n
COCCOc1ccc(C(=O)/C=C/c2ccc(C(=O)OC)o2)cc1	x	x	n	x	x	x
CCCc1c(C(=O)OCC)[nH]c2c1C(=O)CC(c1ccc(CC)cc1)C2 (stereo not given)	x	x	n	x	x	x
CCOc1ccc(C(=O)COc2ccc(NC(C)=O)cc2)cc1	n	11µM	n	n	n	n
O=C(NCCc1csc(-c2ccc(F)cc2)n1)c1ccc(Br)o1	n	n	n	u	x	n
Cc1cccc(Nc2nc(-c3ccc(F)c(C)c3)cs2)n1	n	n	n	14µM	n	u
CCOc1cc(C2C(C(=O)OC)=C(C)NC3=C2C(=O)c2ccccc23)ccc1OCC#N (stereo not given)	x	x	n	x	x	x
COc1ccccc1Nc1ncnc2c1nc1n2CCCCC1	n	n	n	n	x	n
CCOc1ccc(N/C=C/C(=O)c2ccc(-c3ccccc3)cc2)cc1	x	x	n	x	x	x
CCN(CC)S(=O)(=O)c1ccc(NC(=O)C(C)N(c2cccc(Cl)c2)S(C)(=O)=O)cc1 (stereo not given)	x	x	n	x	x	x
Cc1ccc(CNc2ncnc3c2cnn3-c2ccc(C)cc2C)cc1	n	n	n	35.5µM	x	n
CN1/C(=C\C=C2/C(=O)Oc3ccccc3C2=O)C(C)(C)c2ccccc21	36.9µM	u	-49.9	n	n	n
Cc1ccc(NC(=O)c2ccc3[nH]c(C)c(C)c3c2)cc1	x	x	n	x	x	x
CC(C)(C)C(=O)O/N=C(\N)c1c(Cl)cccc1Cl	n	n	n	12.6µM	n	n
O=[N+]([O-])c1nn(-c2ccc3c(c2)OCCO3)n(O)c1=NC1CCCCC1	n	n	n	7.94µM	n	n
O=C1CCCC2=C1C(c1ccc(OCc3ccccc3)cc1)c1c([nH]n(-c3ccccc3)c1=O)N2 (stereo not given)	x	x	n	x	x	x
SMILES	IDH1 R132H inh	FUS suppressor	LDHA block	TDP-43 yeast inh	aSyn yeast inh	Abeta rescue
O=C(CSc1ccnc(=O)[nH]1)NCc1ccc(F)cc1	n	n	n	3.2µM	x	n
CC(Cc1cccs1)NC(=S)Nc1ccc(Cl)cc1 (stereo not given)	n	n	n	n[0.397 µM]	n	u
Cc1ccc(C(=O)O)cc1-n1c(C)ccc1-c1ccccc1	n	n	n	n	x	n
O=[N+]([O-])c1nn(-c2ccc3c(c2)OCCO3)n(O)c1=NCc1ccccc1Cl	n	n	n	n	n	n
CCN(CC)S(=O)(=O)c1ccc(N2CCOCC2)c(NC(=O)c2ccc(C#N)cc2)c1	n	28µM	n	n	n	n
O=C(NCCc1csc(-c2cccc(F)c2)n1)c1ccccc1C(F)(F)F	n	n	n	18µM	x	n
Cc1cccc(C(=O)NCc2nnc(SCC(=O)NCc3ccccc3)n2-c2ccccc2)c1	x	x	n	x	x	x
O=C(c1ccccc1)N1CC=C(c2c[nH]c3ccccc23)CC1	x	x	n	x	x	x
CCCc1noc(CCC(=O)Nc2ccc(OC)c(OC3CCCC3)c2)n1	x	x	n	x	x	x
O=C(Cc1c(F)c(F)c(F)c(F)c1F)Nc1nc(-c2ccccc2)cs1	n	n	n	20µM	n	n
Cc1cc(C)c(/C=C(\C#N)C(N)=S)c(C)c1	n	n	n	11µM	n	n
CCCCOC(=O)Nc1cccc(C(C)=O)c1	n	n	n	11µM	n	n
COc1ccc(-c2noc(CCc3ccccc3)n2)cc1	n	n	n	17.8µM	n	n
Cc1cc(C)c2nc(NNC(=O)c3ccc(S(=O)(=O)N4CCCCC4)cc3)sc2c1	n	u	n	6.31µM	n	n
COc1ccc([C@H]2CC(=O)C=C(c3cc(Cl)cc(Cl)c3)C2)cc1	n	n	n	n	n	n
CCCC(=O)Nc1ccc(CNCc2cccnc2)cc1	x	x	n	x	x	x
Cc1csc(NC(=O)C(C)Oc2ccc(Br)cc2)n1 (stereo not given)	n	n	n	35µM	n	n
COC(=O)C1=C(C(=O)OC)SC(=C2C(=S)C(C)(C)N(C(=O)C3CC3)c3ccccc32)S1	n	n	n	2.2µM	n	n
COc1ccc(-c2sc3ccc(OC)cc3c2C#CCCO)cc1	n	u	n	22µM	n	n
O=C(Cn1nc(Cl)nc1Cl)c1ccc(F)cc1	n	n	n	n	n	n
Cc1ccc(NC(=S)NC(=O)C2CCCC2)cc1C	n	n	n	n	n	8.91µM
COC(=O)c1ccc(CSc2nnc(Nc3ccc(OC)cc3)s2)o1	n	n	n	n	n	n
Cc1ccc(Nc2c(-c3ccc(C)o3)nc3cnccn23)cc1	n	n	n	22.4µM	n	n
O=[N+]([O-])/C=C/c1cn(Cc2ccc(F)cc2)c2ccccc12	u	n	n	13µM	n	n
CCCC(=O)N1c2ccccc2C(=C2SC(C(=O)OC)=C(C(=O)OC)S2)C(=S)C1(C)C	n	n	n	u	n	n
SMILES	IDH1 R132H inh	FUS suppressor	LDHA block	TDP-43 yeast inh	aSyn yeast inh	Abeta rescue
CN(CC(=O)Nc1ccc(Cl)cc1)C(=O)c1sccc1-c1ccccc1	n	n	n	22.4µM	n	u
COc1ccc(-c2noc(N3CCC(C(=O)N(C)c4ccccc4)CC3)n2)cc1	n	n	n	16µM	n	n
O=C(CSCc1ccccc1Cl)N1CCN(c2ccc(F)cc2)CC1	n	n	n	14µM	x	n
COc1ccc(-c2oc(=O)oc2-c2ccc(OC)c(OC)c2)cc1OC	x	x	n	x	x	x
O=C1CSc2ccc(C(=O)OCC(=O)c3c[nH]c4ccccc34)cc2N1	x	x	n	x	x	x
Cc1cc(C(=O)Cn2nc(C(=O)O)c3ccccc3c2=O)c(C)n1-c1ccc(OC(F)F)cc1	n	u	n	n	n	n
O=C(/C=C/c1cccc(O)c1)c1cccc(Br)c1	x	x	n	x	x	x
O=C(CCc1cc(Cl)no1)N(CCS(=O)(=O)N1CCOCC1)Cc1ccccn1	x	x	n	x	x	x
CN1CCC[C@H]1CCNc1ccc2c(=O)c3ccccc3n(C)c2c1	n	u	n	n	n	n
